Holding throughout (design): scale not given: direction of the effect not stated beside the values
Assay [1] addresses Protein translocase subunit SecA (Escherichia coli (strain K12)) (UniProt P10408). In words: Assay to Identify E. coli SecA ATPase Inhibitors. It counts as functional. The note with it: 30 µM.
The target of assay [2] is T1, Ubiquitin-activating enzyme e1, putative (Leishmania donovani (strain BPK282A1)) (UniProt E9BSI1).
T1 sequence (whole entry): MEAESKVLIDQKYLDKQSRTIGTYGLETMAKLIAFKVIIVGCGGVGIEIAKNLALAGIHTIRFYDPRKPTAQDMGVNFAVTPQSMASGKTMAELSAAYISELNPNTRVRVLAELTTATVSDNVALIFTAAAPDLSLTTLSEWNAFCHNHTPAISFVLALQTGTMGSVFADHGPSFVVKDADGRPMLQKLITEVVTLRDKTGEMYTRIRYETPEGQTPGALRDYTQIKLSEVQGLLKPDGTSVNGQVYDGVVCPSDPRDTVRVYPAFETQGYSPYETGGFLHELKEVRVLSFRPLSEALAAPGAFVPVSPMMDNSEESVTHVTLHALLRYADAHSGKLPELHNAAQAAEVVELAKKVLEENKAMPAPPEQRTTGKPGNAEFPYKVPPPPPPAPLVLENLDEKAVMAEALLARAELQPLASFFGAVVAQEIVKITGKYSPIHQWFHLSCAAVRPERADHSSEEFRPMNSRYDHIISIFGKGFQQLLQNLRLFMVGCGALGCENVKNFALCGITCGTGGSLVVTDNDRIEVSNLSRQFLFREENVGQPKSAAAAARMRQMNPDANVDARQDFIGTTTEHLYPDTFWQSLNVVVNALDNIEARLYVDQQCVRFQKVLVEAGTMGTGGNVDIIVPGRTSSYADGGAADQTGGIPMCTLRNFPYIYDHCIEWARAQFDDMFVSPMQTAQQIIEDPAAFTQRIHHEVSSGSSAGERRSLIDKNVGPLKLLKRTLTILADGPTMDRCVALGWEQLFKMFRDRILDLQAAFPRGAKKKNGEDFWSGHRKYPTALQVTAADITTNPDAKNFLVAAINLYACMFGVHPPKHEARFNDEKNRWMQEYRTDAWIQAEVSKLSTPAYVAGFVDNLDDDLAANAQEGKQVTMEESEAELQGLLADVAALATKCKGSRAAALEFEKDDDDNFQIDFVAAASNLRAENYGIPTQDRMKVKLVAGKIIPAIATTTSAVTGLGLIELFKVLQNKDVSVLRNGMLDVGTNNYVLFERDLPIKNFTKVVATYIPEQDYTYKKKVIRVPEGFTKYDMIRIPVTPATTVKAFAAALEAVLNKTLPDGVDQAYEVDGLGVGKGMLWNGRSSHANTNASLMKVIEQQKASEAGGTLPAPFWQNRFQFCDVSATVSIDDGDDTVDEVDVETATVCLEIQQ
In words: Leishmania donovani Ubiquitin Activating Enzyme (LdE1). Format: functional. The following applies: 30 µM.

Assay [3] deals with AMP-activated protein kinase, AMPK (Homo sapiens) (UniProt P54646+O43741+P54619+Q9UGJ0+Q9Y478+Q13131+Q9UGI9). The assay is described as follows: AMP-dependent Kinase enzyme assay. An in vitro enzyme assay that detects ADP turnover that is directly proportional to AMPK activity. This uses naive AMPK that is activated during the assay with MK-8722. It counts as functional. The following applies: 30 µM.

Assay [4] deals with Sialic acid-binding Ig-like lectin 9 (Homo sapiens) (UniProt Q9Y336). In words: Hs-Siglec9 ALPHAscreen SOP 20170721. The following applies: 10 µM. (Alpha assays give light when donor and acceptor beads are brought close together.)
A further assay relates to Trypanosoma cruzi. In words: Trypanosoma cruzi phosphomannomutase and mannose-1-phosphate guanylyltransferase assay. Format: functional. The following applies: 10 µM.
In assay [5] the target is T2, Arginase-2, mitochondrial (Homo sapiens) (UniProt P78540).
T2 sequence (whole entry): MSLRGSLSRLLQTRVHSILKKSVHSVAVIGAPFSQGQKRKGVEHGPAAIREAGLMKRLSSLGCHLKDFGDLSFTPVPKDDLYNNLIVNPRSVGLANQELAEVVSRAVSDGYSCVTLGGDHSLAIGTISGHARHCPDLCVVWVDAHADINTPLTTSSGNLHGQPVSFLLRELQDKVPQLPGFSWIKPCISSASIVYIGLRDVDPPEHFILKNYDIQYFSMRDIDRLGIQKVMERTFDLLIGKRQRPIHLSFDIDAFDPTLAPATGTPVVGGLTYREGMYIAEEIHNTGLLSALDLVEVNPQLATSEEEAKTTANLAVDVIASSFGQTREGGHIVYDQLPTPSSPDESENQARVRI
In words: in vitro enzyme assay to detect the production of urea directly proportional to the activity of Arginase II. Also: in the data most compounds retested in dose-response had high values. It counts as functional. The following applies: 33.3 µM.

The target of assay [6] is T3, Proteasome subunit beta (Trypanosoma cruzi) (UniProt O96673).
T3 sequence (whole entry): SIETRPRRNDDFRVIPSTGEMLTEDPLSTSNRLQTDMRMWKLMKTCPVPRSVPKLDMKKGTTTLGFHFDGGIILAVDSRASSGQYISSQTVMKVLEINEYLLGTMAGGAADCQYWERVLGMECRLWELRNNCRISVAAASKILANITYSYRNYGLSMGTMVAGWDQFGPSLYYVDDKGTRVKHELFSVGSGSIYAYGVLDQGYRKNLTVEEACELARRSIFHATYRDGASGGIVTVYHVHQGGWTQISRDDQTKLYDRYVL
In words: Trypanosoma cruzi proteasome chymotrypsin-like activity (TcProtChymo) assay. Also: in the data most compounds retested in dose-response had high values. Format: functional. The note with it: 9.37 µM.

The species named for a further assay is Homo sapiens. In words: To identify inhibition of the IFN signalling (Jak-Stat) pathway via expression of an eGFP reporter gene under the control of an IFN-stimulated response element (ISRE) containing MxA promoter. The note with it: 30 µM. Format: functional. For orientation: A reporter such as luciferase makes a cellular process visible.
Assay [7] has as its target T4, Tyrosyl-tRNA synthetase, putative (Trypanosoma cruzi (strain CL Brener)) (UniProt Q4DSP6).
T4 sequence (whole entry): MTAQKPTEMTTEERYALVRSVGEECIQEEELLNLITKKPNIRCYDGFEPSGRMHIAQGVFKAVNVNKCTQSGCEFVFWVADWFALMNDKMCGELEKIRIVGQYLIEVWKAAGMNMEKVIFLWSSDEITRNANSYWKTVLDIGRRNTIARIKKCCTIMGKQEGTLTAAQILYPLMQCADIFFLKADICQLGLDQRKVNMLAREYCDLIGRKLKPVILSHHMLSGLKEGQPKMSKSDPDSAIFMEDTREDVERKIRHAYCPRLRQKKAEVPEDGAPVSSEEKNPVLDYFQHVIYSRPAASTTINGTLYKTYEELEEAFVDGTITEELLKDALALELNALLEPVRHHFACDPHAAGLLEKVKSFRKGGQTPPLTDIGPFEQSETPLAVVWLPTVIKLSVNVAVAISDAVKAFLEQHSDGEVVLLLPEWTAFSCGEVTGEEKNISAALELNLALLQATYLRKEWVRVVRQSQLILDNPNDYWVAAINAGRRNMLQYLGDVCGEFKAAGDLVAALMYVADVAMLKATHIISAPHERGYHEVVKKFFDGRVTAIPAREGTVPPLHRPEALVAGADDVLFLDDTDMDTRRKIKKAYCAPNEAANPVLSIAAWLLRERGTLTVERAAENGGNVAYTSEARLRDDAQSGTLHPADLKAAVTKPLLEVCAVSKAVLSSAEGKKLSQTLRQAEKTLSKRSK
In words: Trypanosoma cruzi tyrosyl tRNA synthetase (TcYRS) _High Tyrosine SOP. Also: in the data most compounds retested in dose-response had high values. The note with it: 30 µM. Format: functional.

Assay [8] addresses T4, Tyrosyl-tRNA synthetase, putative (Trypanosoma cruzi (strain CL Brener)). In words: Trypanosoma cruzi tyrosyl tRNA synthetase (TcYRS) SOP. The following applies: 30 µM. It counts as functional.
In assay [9] the target is Chromo domain-containing protein 1 (Saccharomyces cerevisiae (strain ATCC 204508 / S288c) (Baker's yeast)) (UniProt P32657). In words: ScCHD-1 Enzyme Inhibition Assay. Also: in the data most compounds retested in dose-response had high values. Format: functional. The note with it: 30 µM.

Consider 11 molecules from ChEMBL document CHEMBL3988442, “University of Dundee, Small-Polar-MMV Screening Library” (2021).

For some of these results: Measured potencies and affinities stand elsewhere.

Sialic acid-binding Ig-like lectin 9 (Homo sapiens), sequence (Q9Y336 whole entry): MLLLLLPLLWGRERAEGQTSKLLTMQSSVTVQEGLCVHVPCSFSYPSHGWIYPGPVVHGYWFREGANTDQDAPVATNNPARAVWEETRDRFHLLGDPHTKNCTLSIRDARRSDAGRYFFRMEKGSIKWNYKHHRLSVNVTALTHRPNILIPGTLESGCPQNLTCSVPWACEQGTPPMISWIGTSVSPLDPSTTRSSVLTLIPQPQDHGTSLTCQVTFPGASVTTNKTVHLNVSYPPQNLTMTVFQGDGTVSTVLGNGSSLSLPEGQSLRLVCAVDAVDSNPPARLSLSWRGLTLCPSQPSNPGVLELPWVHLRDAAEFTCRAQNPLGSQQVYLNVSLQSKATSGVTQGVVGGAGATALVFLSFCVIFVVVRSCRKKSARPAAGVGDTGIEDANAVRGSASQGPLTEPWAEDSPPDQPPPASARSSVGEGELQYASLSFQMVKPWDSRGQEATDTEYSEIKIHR
Protein translocase subunit SecA (Escherichia coli (strain K12)), sequence (P10408 whole entry): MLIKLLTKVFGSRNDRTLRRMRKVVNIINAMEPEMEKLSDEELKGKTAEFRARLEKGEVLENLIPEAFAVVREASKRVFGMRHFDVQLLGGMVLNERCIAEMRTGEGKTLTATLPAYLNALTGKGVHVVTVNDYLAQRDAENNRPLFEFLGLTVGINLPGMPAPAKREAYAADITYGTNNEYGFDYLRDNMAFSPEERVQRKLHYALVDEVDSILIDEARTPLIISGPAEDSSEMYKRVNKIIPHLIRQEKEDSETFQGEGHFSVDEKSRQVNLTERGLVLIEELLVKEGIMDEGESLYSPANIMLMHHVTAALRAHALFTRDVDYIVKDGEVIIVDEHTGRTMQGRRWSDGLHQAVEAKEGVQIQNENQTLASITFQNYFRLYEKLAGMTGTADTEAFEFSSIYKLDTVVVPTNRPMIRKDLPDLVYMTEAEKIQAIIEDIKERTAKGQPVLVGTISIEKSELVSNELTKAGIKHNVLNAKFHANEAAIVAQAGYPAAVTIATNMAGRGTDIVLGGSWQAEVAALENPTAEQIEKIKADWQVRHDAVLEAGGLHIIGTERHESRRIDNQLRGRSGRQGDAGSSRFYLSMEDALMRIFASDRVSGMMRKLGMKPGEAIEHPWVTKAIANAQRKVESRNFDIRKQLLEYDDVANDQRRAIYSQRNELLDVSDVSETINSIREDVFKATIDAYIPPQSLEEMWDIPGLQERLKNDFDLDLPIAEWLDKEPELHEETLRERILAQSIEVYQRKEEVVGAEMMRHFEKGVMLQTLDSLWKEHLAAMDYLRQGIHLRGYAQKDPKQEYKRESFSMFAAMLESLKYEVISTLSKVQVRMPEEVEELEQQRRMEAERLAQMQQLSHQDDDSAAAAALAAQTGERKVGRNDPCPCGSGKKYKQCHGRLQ
Chromo domain-containing protein 1 (Saccharomyces cerevisiae (strain ATCC 204508 / S288c) (Baker's yeast)), sequence (P32657 whole entry, the tested form may be a part): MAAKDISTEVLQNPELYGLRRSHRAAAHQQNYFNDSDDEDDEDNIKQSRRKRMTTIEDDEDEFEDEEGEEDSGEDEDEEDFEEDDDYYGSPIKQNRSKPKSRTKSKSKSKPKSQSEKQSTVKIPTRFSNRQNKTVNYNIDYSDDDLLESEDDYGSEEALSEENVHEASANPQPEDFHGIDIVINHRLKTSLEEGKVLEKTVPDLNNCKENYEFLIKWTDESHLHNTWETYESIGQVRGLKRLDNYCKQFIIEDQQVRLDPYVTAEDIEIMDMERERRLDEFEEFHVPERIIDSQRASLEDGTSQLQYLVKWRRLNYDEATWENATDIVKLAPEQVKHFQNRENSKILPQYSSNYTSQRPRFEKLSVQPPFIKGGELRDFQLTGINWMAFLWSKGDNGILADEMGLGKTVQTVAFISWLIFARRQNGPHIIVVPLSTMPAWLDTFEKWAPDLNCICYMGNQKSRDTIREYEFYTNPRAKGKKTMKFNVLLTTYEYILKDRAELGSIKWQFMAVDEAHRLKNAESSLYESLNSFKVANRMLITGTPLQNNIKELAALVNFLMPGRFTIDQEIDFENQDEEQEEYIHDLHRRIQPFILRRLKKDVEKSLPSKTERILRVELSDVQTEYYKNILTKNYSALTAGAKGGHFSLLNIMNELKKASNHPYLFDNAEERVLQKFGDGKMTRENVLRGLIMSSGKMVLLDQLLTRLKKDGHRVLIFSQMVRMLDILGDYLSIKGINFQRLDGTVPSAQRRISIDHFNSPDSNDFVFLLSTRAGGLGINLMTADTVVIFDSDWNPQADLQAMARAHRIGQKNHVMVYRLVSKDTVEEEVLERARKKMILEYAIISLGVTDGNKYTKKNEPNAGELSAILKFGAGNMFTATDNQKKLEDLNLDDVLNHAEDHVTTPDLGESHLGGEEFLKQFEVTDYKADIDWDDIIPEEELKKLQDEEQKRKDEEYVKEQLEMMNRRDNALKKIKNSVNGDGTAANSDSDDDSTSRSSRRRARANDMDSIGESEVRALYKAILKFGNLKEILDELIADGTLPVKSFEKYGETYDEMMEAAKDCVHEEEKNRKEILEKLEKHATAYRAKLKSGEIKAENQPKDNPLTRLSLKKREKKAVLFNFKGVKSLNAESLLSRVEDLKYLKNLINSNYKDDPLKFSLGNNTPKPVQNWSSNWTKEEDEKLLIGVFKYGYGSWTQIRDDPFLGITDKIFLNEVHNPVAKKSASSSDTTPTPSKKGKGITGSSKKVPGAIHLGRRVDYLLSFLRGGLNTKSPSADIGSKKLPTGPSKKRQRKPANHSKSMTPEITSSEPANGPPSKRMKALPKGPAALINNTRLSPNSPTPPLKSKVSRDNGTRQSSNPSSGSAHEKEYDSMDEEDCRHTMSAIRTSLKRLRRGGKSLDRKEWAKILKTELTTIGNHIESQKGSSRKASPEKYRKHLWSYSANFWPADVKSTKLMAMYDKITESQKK

For the molecule `CN(C)C(=O)CO[C@H]1CN(Cc2ccc(F)cc2)[C@@H]2CCCO[C@H]12`, the Percent Effect was -4.67% in assay [1]; 10.4% in assay [2]; 1.52% in [3]; 9.7% in assay [4]; 4.23% with Trypanosoma cruzi; 2.76% in assay [5]. Moreover, the Percent Effect in assay [6] is 15.3%; in the assay listed under Homo sapiens it was -1.14%; in assay [7] it was 5.38%; in assay [8], 11.1%; in assay [9] it was -1.79%.
For `Cn1cc(C(=O)NC[C@@H]2OC[C@H]3CN(Cc4ccco4)CC[C@H]32)cn1`, the Percent Effect is 1.17% in assay [1]; 8.22% in assay [2]; -8.23% in [3]; 6.71% in [4]; 5.75% in the assay with Trypanosoma cruzi; -2.79% in assay [5]. For the same molecule, the Percent Effect in assay [6] was 8.3%; in the assay listed under Homo sapiens, 17%; in assay [7] it was 3.12%; in assay [8] it was 11.1%; in assay [9] it was -3.21%.
As for `Cn1nc(COc2cccnc2)c2c1CCN(c1cnccn1)C2`, the Percent Effect in assay [1] is -4.47%; in assay [2] it was 13.5%; in assay [3], -0.741%; in assay [4], 2.04%; with Trypanosoma cruzi it was 0.293%; in assay [5] it was 14.3%. Besides, the Percent Effect in assay [6] was 26.2%; in the assay filed under Homo sapiens, 4.97%; in assay [7], 5.41%; in assay [8], 12.8%; in assay [9] it was -3.43%.
Turning to `Cc1cc(C2CCCN2C(=O)NCc2cccc(F)c2)on1` (stereo unspecified), the Percent Effect in [1] is -3.25%; in assay [2] it was 8%; in assay [3] it was -2.75%; in assay [4], 0.538%; in the assay on Trypanosoma cruzi, -1.07%; in assay [5], 1.56%. Further, the Percent Effect in assay [6] was 16.2%; in the assay listed under Homo sapiens, 10.1%; in [7], 8.2%; in assay [8], 13.6%; in [9] it was -5.2%.
For `COc1c(C)cnc(CN2CCOC(Cn3nc(C)nc3C)C2)c1C` (stereo unspecified), the Percent Effect in assay [1] is -3.44%; in assay [2], 7.59%; in assay [3] it was -1.91%; in assay [4], 11%; in the assay on Trypanosoma cruzi, 1.6%; in assay [5], 4.94%. Moreover, the Percent Effect in [6] was -8.11%; in the assay filed under Homo sapiens it was -11.7%; in assay [7] it was 2.46%; in assay [8], -8.86%; in assay [9] it was 0.784%.
Consider `CC(C)Cc1noc(CN2CCN(CCOc3ccc(Cl)cc3)CC2)n1`, for which the Percent Effect in assay [1] is -5.56%; in [2], 21.1%; in assay [3], -0.366%; in assay [4] it was 9.07%; in the assay with Trypanosoma cruzi, 5.08%; in assay [5], -3.83%. Besides, the Percent Effect in [6] is 14.7%; in the assay listed under Homo sapiens, 32.7%; in assay [7], 5.39%; in [8], 19.5%; in assay [9] it was -8.42%.
In the case of `c1cc2c(cc1C1CCCN1Cc1nnnn1C1CC1)OCCO2` (stereo unspecified), the Percent Effect in assay [1] is -3.24%; in assay [2], 6.94%; in [3] it was -13.5%; in assay [4] it was 29.5%; with Trypanosoma cruzi, 6.32%; in assay [5] it was -5.74%. Further, the Percent Effect in assay [6] is 4.39%; in the assay filed under Homo sapiens, -5.04%; in [7], 5.26%; in [8] it was 15.4%; in assay [9] it was -4.08%.
With `Cc1cc(C)c(CNC(=O)N2CCN(c3ncccn3)CC2)c(=O)[nH]1`, the Percent Effect in assay [1] is -6.02%; in assay [2], 7.89%; in assay [3], -4.85%; in assay [4], 6.02%; with Trypanosoma cruzi it was 5.08%; in assay [5] it was 3.45%. In addition, the Percent Effect in assay [6] is 16.5%; in the assay listed under Homo sapiens, 2.72%; in assay [7], 3.43%; in assay [8] it was 7.32%; in [9] it was -10.9%.
Take `CCCc1n[nH]c(C2CN(C(=O)c3ccco3)CCO2)n1` (stereo unspecified): the Percent Effect is -3.05% in assay [1]; 0% in assay [2]; 2.64% in assay [3]; -8.28% in [4]; -1.03% with Trypanosoma cruzi; 2.52% in [5]. Besides, the Percent Effect is 8.71% in assay [6]; -11.3% in the assay filed under Homo sapiens; 0.493% in [7]; -1.24% in [8]; 13.1% in assay [9].
Take `Cc1nn(C)c(N(C)C)c1CNCC(O)COc1ccc(F)cc1` (stereo unspecified): the Percent Effect in assay [1] was -3.9%; in assay [2], 2.74%; in assay [3], -7.44%; in assay [4], -8.06%; with Trypanosoma cruzi, -1.57%; in assay [5], 0.909%. The Percent Effect in assay [6] was 12.2%; in the assay filed under Homo sapiens, -14.5%; in [7], 4.3%; in [8] it was 12.5%; in [9], -3.3%.
Regarding `COc1ccccc1OCCC(=O)N1CCCC1Cn1cc(C)cn1` (stereo unspecified), the Percent Effect in [1] was -4.84%; in assay [2] it was 13%; in [3], 5.75%; in assay [4] it was 5.19%; in the assay with Trypanosoma cruzi, 1.86%; in assay [5], 3.16%. In addition, the Percent Effect in [6] is 0.0808%; in the assay listed under Homo sapiens it was 7.77%; in assay [7], 7.62%; in [8] it was 18.8%; in assay [9], -6.89%.
